# From PubChem
# ULK1 primary – ULK1 kinase inhibitors, primary screen, biochemical, AlphaScreen | inhibition, % at 5.96 µM | AlphaScreen Atg13 phosphorylation by ULK1, luminescence | 30,000 tested, 1.9% active; in the data active = inhibition above about 43%;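 also: 0% = median of compound wells and 100% = no enzyme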
# Target sequence (O75385 whole entry, looked up): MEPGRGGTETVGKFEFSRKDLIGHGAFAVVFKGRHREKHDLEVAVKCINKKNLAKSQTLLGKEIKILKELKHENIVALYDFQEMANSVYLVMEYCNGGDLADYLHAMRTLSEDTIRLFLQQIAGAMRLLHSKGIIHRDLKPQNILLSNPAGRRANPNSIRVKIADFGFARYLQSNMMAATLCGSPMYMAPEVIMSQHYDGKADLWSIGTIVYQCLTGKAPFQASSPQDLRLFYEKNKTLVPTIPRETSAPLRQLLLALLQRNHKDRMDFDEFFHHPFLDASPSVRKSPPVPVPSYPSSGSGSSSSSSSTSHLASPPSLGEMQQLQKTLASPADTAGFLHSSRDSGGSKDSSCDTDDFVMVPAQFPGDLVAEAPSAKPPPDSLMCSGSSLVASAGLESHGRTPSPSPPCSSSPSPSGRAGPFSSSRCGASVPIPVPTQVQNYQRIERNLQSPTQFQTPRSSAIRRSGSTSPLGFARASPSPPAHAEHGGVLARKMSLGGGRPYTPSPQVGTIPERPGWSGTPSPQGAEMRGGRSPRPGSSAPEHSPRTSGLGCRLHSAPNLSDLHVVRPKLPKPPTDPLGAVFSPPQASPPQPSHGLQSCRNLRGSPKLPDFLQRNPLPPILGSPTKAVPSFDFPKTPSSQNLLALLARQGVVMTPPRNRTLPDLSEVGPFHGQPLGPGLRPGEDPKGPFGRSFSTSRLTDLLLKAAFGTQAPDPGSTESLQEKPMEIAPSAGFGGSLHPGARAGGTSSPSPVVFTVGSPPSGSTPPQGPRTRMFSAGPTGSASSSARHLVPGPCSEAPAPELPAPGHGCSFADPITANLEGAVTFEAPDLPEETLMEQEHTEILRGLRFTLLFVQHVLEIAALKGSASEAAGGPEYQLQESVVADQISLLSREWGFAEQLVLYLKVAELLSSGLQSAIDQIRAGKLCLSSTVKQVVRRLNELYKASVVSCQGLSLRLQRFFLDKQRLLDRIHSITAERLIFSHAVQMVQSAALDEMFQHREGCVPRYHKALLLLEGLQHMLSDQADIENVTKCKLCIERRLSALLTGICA
# ASK1 inh – ASK1 kinase inhibitors, primary screen, biochemical, AlphaScreen; 22,000 tested, 0.99% active; AlphaScreen MKK6 phosphorylation by ASK1, luminescence; Mitogen-activated protein kinase kinase kinase 5 (Homo sapiens), Q99683; inhibition, % at 7.44 µM; in the data active = inhibition above about 35%;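 also: 0% = median of compound wells and 100% = no enzyme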
# * = called active by the depositor; x = no result given. Most compounds without a hit are left out; they make up all but 2.4% or so of the library.
SMILES,ULK1 primary,ASK1 inh
CNC(=O)c1ccccc1Nc1cc(Nc2ccc3c(c2)OCO3)ncc1C(F)(F)F,78*,-4
CC(=O)c1cccc(-c2ccc(C(=O)NCCc3ccc(O)cc3)s2)c1,-17,-10
Cn1cc(-c2nc(Nc3ccc(-n4cnc(N5CCC(O)CC5)n4)cc3)ncc2F)cn1,58*,-40
FC(F)(F)c1cccc(CNc2nc(-c3ccccc3)nc3c2ncn3-c2ccccc2)c1,5,-16
O=C(Nc1ccc(-c2cn[nH]c2)cc1)C1CNC[C@H]1c1cccc(F)c1 (stereo partly drawn),-7,-24
CNC(=O)c1ccccc1Nc1cc(NC(=O)C2CCc3ccccc32)ncc1C(F)(F)F (stereo not drawn),34,4
CN(C)c1cccc(Nc2ccc(-n3cc(CC(=O)Nc4ccccc4)c4ccccc43)nn2)c1,15,22
O=C(c1cccnc1Oc1ccccc1)N1CCC(c2nc(-c3ccncc3)no2)CC1,7,-9
CC(O)c1ccc(Nc2nccc(-c3ccc(NS(C)(=O)=O)cc3)n2)cc1 (stereo not drawn),69*,-7
Cc1ncn(-c2ccc(Nc3ncc(Cl)c(-c4ccnn4C)n3)cc2)n1,64*,-8
COc1cc2nc(Nc3ncccn3)nc(Nc3ccc(N4CCOCC4)cc3)c2cc1OC,-7,-1
Cc1cnc(Nc2ccc3ncccc3c2)nc1NCCCN1CCCC1=O,69*,-13
NC(=O)c1cnc(Nc2ccnc(Nc3ccc(N4CCOCC4)cc3)c2)s1,28,-2
Cc1ccc(-c2cccc3cnc(Nc4ccc(C(=O)N5CCN(C)CC5)cc4)nc23)cn1,58*,-11
COc1cc2nc(NCc3ccc4c(c3)OCO4)nc(NCCN(C(C)C)C(C)C)c2cc1OC,13,6
CC(C)C[C@H](O)C(=O)N1CCC(C(=O)Nc2ccc3[nH]ncc3c2)C1 (stereo partly drawn),4,5
O=C1C2C3c4ccccc4C([N+](=O)[O-])(c4ccccc43)C2C(=O)N1Cc1ccccc1 (stereo not drawn),-15,x
Cc1cc2c(NC3CCCN(C(=O)C(O)c4ccc(Cl)cc4)C3)cccc2nn1 (stereo not drawn),52*,-18
Oc1ccc(CCNc2nc(Nc3ccccc3)nc3nc[nH]c23)cc1,36,-26
c1cn(Cc2ccc(Nc3nccc(-c4cncc(N5CCOCC5)c4)n3)cc2)cn1,60*,-4
Cc1cnc(Nc2ccc3ncccc3c2)nc1NC1CC1,71*,8
NC(=O)c1ccc(-c2nc(NCCOc3ccccc3)c3ncn(-c4ccsc4)c3n2)cc1,6,8
Cc1cnc(N2CCC(N3CCOCC3)CC2)nc1NC1CC1,-9,8
CCCNc1nc(N2CCCC(C(=O)N(CC)CC)C2)nc2c1ncn2-c1ccsc1 (stereo not drawn),19,-43
Nc1cccc(-c2nc(NCCO)c3ncn(Cc4ccc(C(F)(F)F)cc4)c3n2)c1,-57,-12
SMILES,ULK1 primary,ASK1 inh
N#Cc1cc(-c2ccnc(Nc3ccc(-n4cnc(C(F)(F)F)n4)cc3)n2)ccc1N1CCC(O)CC1,1,6
c1ccc(Nc2ccnc(Nc3ccncc3)n2)cc1,17,3
CN1CCN(c2ncn(-c3ccc(Nc4ncc(F)c(-c5cccc(N6CCOCC6)c5)n4)cc3)n2)CC1,-3,15
CNC(=O)c1ncccc1Nc1cc(Nc2ccc(C(=O)N(C)C)cn2)ncc1C(F)(F)F,56*,7
O=C1CCCN1CCn1cnc2c(NCCOc3ccccc3)nc(NCc3cccnc3)nc21,-9,5
COc1ccc(-c2nc(Nc3ccc(N4CCOCC4)cc3)c3ncn(C(C)C)c3n2)cn1,25,30
CC(C)N(CCNC(=O)c1cnc(N2CCN(Cc3ccc4c(c3)OCO4)CC2)s1)C(C)C,-5,-11
Cc1cnc(NCCCN2CCCC2=O)nc1NCCN1CCOCC1,7,0
c1ccc(-n2cnc3c(Nc4ccc(N5CCOCC5)cc4)nc(Nc4ccc(-n5ccnc5)cc4)nc32)cc1,17,-5
CN(c1ncccc1CNc1cc(Nc2ccc3c(c2)CC(=O)N3)ncc1C(F)(F)F)S(C)(=O)=O,31,12
CCN(CC)C(=O)C1CCCN(c2cccc(C(=O)NCCN3CCOCC3)n2)C1 (stereo not drawn),1,-10
CN(C)c1ccc(O)c2c1C[C@H]1C[C@H]3[C@H](N(C)C)C(=O)C(C(N)=O)=C(O)[C@@]3(O)C(=O)C1=C2O,10,x
CC(=O)Nc1ccc(Nc2nc(NC3CCC(O)CC3)nc3c2ncn3-c2ccsc2)cc1 (stereo not drawn),44*,21
Cc1cnc(Nc2nccc3ccccc23)nc1Nc1ccc(N2CCOCC2)cc1,46*,13
COc1cc(C(=O)NS(=O)(=O)c2ccccc2C)ccc1Cc1cn(C)c2ccc(NC(=O)OC3CCCC3)cc12,65*,x
COc1nc(N)nc(-c2ccc(C(N)=O)cc2)n1,-15,-7
Cc1ccc(-c2ncn(-c3ccc(Nc4ncc5cccc(-c6nccs6)c5n4)cc3)n2)cn1,3,20
O=C(c1cccc(Nc2nccc(-c3ccc4c(=O)[nH]c(C5CC5)nc4c3)n2)c1)N1CCCC1,65*,-17
CC(N)(Cc1ccc(O)c(O)c1)C(=O)O (stereo not drawn),85*,x
Nc1nc(NCc2ccccc2)cc(N2CCN(c3ccccn3)CC2)n1,-3,-11
